Tb PFK block: qHTS Assay to Find Inhibitors of T. brucei phosphofructokinase. ATP-dependent 6-phosphofructokinase (Trypanosoma brucei brucei), O15648. T. brucei PFK, ADP-Glo luminescence. Potency, µM (series often up to 57.5 µM), without a hit: at the highest dose activity, negative = inhibition, usual class: inhibitors. hit rate 0.17% among 330,000;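 also: 0% = uninhibited 1x PFK enzyme wells and -100% = no-enzyme wells; nearly all actives have a fitted effect of over 60% in size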
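Compounds were pin-transferred as a titration series up to 57 uM into substrate buffer (0.5 mM F6P, 0.1 mM ATP, pH 8.0), then 1.25 nM PFK was added and reactions ran 45 min before ADP-Glo detection.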
BRCA1 expr act: qHTS Assay to Identify Small Molecule Activators of BRCA1 Expression; AID 624202, 2012; hit rate 1.1% among 380,000; MCF7-BRCA1-FFLuc reporter, luminescence, 48 h; response scale: scaled: vehicle 0%, 10 µM genistein 100%; Potency, µM (titrated, usually from 46.1 µM), for the others: at the highest dose activation, hits mostly activators; also: nearly all actives have a fitted effect of over 80% in size
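Cells: MCF7-BRCA1-FFLuc, 2000/well. Exposure: 48 h, 37 °C, 5% CO2. Read: luminescence, 15 min post-substrate. Controls: genistein 10 microM (maximal activation), DMSO (neutral).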
PLK1 PBD block: qHTS for Inhibitors of PLK1-PDB (polo-like kinase 1 - polo-box domain): Primary Screen; AID 720504, 2013; hit rate 2.8% among 360,000; Potency, µM, inactives show max response, negative = inhibition, usual class: inhibitors; Plk1 PBD binding of FITC phosphopeptide, fluorescence polarization; Serine/threonine-protein kinase PLK1 (Homo sapiens), P53350; also: series mostly up to about 57 µM; % is scaled to controls: 0 for no effect and ±100 for the full control effect; nearly all actives have a fitted effect of over 65% in size
VDR inhibitor: Inhibitors of the vitamin D receptor (VDR): qHTS; Potency, µM, without a hit: max response, negative = inhibition, hits mostly inhibitors; AID 504847, 2011; hit rate 0.93% among 400,000; VDR-SRC2-3 peptide fluorescence polarization, 2 h; also: % is scaled to controls: 0 for no effect and ±100 for the full control effect
Target sequence (P11473 whole entry, looked up): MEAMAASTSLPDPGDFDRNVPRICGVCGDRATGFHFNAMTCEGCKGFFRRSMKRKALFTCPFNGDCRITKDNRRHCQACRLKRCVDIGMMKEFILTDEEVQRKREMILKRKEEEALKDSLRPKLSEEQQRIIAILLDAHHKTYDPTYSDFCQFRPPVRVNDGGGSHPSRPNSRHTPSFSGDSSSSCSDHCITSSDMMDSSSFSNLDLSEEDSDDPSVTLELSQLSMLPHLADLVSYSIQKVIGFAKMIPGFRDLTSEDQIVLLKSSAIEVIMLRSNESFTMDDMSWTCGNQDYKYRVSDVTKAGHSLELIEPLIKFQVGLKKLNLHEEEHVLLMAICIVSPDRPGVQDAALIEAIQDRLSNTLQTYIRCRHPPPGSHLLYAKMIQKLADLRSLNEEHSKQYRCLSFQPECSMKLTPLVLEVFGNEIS
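Fluorescence polarization assay measuring small-molecule disruption of VDR binding to the coregulator peptide SRC2-3. Compounds were pin-transferred (23 nl) into the reagent mix and incubated 2 h at room temperature before reading.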
TbPYK confirm: qHTS of Trypanosoma Brucei Inhibitors: Confirmatory Assay for Cherry-picked Compounds; shares compounds with PLK1 PBD block; recombinant TbPYK, Kinase-Glo ATP luminescence; Potency, µM (highest dose often 76.9 µM), without a hit: top-dose activity change, negative = inhibition, usual class: inhibitors; hit rate 67% among 890; also: % is scaled to controls: 0 for no effect and ±100 for the full control effect; nearly all actives have a fitted effect of over 70% in size
TbPYK orthogonal: qHTS of Trypanosoma Brucei Inhibitors: Orthogonal Assay for Cherry-picked Compounds. shares compounds with PLK1 PBD block. recombinant TbPYK, ADP-Glo luminescence, 60 min. Potency, µM (series often up to 76.9 µM), for inactives: at the top dose activity change, negative = inhibition, usual class: inhibitors. hit rate 62% among 890; also: % is scaled to controls: 0 for no effect and ±100 for the full control effect; nearly all actives have a fitted effect of over 75% in size
Numbers without * were called inactive; ? = inconclusive; nt = not tested or not shown. An excerpt weighted towards active compounds, which were near 3.9% of everything screened. Calls follow the shape of the dose curve; as a rule, active = well fitted curve in the direction sought with a large enough effect; inconclusive = small, poorly fitted or top-dose-only effect, or another doubt; inactive = no such curve, though single readings can be large; an effect the other way counts as inactive or inconclusive. Potency is read from the fitted curve at half-maximal effect.

SMILES	Tb PFK block	BRCA1 expr act	PLK1 PBD block	VDR inhibitor	TbPYK confirm	TbPYK orthogonal
O=C1C=C(NCCc2cc(Br)c(O)c(Br)c2)C(=O)c2ncccc21	nt	-95%	2.7µM*	32µM*	11µM*	16µM*
Cc1cc(C)c(NC(=O)C(=O)NCC(c2cccnc2)N2CCN(Cc3ccccc3)CC2)c(C)c1 (centres undefined)	nt	nt	nt	7%	nt	nt
Cc1c(C(=O)N2CCN(C(c3ccccc3)c3ccccc3)CC2)oc2ccccc12	2%	-25%	-11%	-8%	nt	nt
COc1cccc(NC(=O)Cn2nnc(C(=O)NCc3cccs3)c2N)c1	1%	0%	-4%	6%	nt	nt
CCN1CCC2(CC1)N=C(c1ccc(F)cc1)C(=S)N2C(=O)c1ccc(C(C)(C)C)cc1	-19%	3%	9.5µM*	79µM*	13µM*	18µM*
COc1cc(OC)c(/C=C/c2cc3ccccc3c[n+]2C)c(OC)c1	nt	-42%	nt	nt	nt	nt
CC(=O)N1CCN(C(c2ccccc2)c2ccccc2)CC1	-8%	nt	-7%	-7%	nt	nt
Clc1cccc(Cc2c(-c3ccco3)nc3ccc(Cl)cn23)c1	nt	-17%	12µM*	nt	11µM*	13µM*
COC(=O)/C(=N/Nc1ccccc1C)Sc1nnc(C(O)c2ccccc2)n1-c1ccccc1 (centres undefined)	-2%	-11%	-10%	6%	35µM*	35µM*
CCOc1ccccc1NC(=O)CSc1nnc(-c2ccncc2)o1	0%	-14%	?	?	nt	nt
CCOC(=O)N1CCN(C(=O)CSc2nnc(-c3cc(OC)cc(OC)c3)o2)CC1	10%	1%	2%	-1%	nt	nt
COC(=O)c1c(-c2ccc(C(C)(C)C)cc2)csc1NC(=O)C1C2CCC(O2)C1C(=O)O (centres undefined)	-26%	4%	2.7µM*	45µM*	4.5µM*	14µM*
CCN1C(=O)/C(=C/C=C2/Sc3ccc4ccccc4c3N2CCO)SC1=S	-5%	-4%	-9%	3%	16µM*	?
O=c1cc(C(F)(F)F)[nH]c(=S)n1-c1ccccc1	-4%	-28%	?	-28%	14µM*	11µM*
CC(C)CN(C(=O)CN1CCN(c2ccc(O)cc2)CC1)c1c(N)n(CC(C)C)c(=O)[nH]c1=O	-16%	0%	-11%	-9%	?	?
COC(=O)c1ccc2nc(-c3ccco3)c(Cc3ccc(OC)cc3C)n2c1	nt	5%	27µM*	nt	7.1µM*	7.9µM*
O=C(c1ccccc1)N1CCc2cc(CNS(=O)(=O)c3ccccc3Cl)ccc21	nt	nt	nt	17%	nt	nt
Cc1ccc(Cn2c(SCCN3CCCCC3)nc3c2c(=O)[nH]c(=O)n3C)cc1	?	-7%	7.5µM*	89µM*	16µM*	11µM*
O=C(O)c1csc(-c2ccccc2)n1	3%	0%	-1%	3%	nt	nt
O=C(N/N=C/c1ccc(N2CCCCC2)o1)c1ccccc1	-15%	-41%	?	22µM*	32µM*	32µM*
CCCCn1nnnc1C1(C)CCC(=O)N1CCCn1ccnc1 (centres undefined)	nt	0%	6µM*	nt	14µM*	35µM*
COC(=O)c1ccc2nc(-c3ccco3)c(Cc3ccc(C)cc3)n2c1	nt	-8%	-17%	nt	20µM*	25µM*
CN(C)c1oc(-c2ccccc2[N+](=O)[O-])nc1C#N	-1%	-31%	27µM*	32µM*	1.8µM*	4.5µM*
Cc1cccc(OCC(=O)NC(=S)NNC(=O)c2ccncc2)c1	-4%	-3%	5.3µM*	71µM*	3.5µM*	5.6µM*
O=[N+]([O-])c1c(NCCCO)cc(SCc2ccco2)c2nonc12	?	-51%	?	-25%	nt	nt
SMILES	Tb PFK block	BRCA1 expr act	PLK1 PBD block	VDR inhibitor	TbPYK confirm	TbPYK orthogonal
Cc1ccc(C(=O)O/N=C(\N)c2ccc(C(F)(F)F)cn2)cc1	1%	?	-2%	17%	nt	nt
N#CC1=C2SCN(c3ccccc3)CN2C(=O)CC1c1ccccc1Cl (centres undefined)	-3%	10%	27µM*	28µM*	7.9µM*	5.6µM*
CC(C)Cc1nn2c(=O)cc(COc3ccc(NC(=O)c4ccco4)cc3)nc2s1	1%	0%	-8%	2%	nt	nt
Cc1ccc(NC(=O)c2sccc2C)nc1	-27%	80%	5%	5%	?	1%
Fc1cccc(/C=N/Nc2nccnc2Cl)c1	-12%	?	-22%	-12%	?	0%
COc1ccccc1CN1C(=O)CNC1=S	2%	6%	-5%	4%	nt	nt
CCn1c(C)nc2cc(C(=O)NNC(=O)c3ccc(C)cc3)ccc21	1%	?	2%	-7%	?	?
COc1cc(/C=C2\SC(c3ccc(C)cc3)=NC2=O)cc(OC)c1O	-10%	-11%	-19%	?	35µM*	?
O=C(c1ccc2ncsc2c1)N1CCCCC1	23%	3%	1%	-10%	?	?
CC(C)(O)C1Cc2cc(/C=C/C(=O)O)c(O)cc2O1 (centres undefined)	-26%	8%	3µM*	?	13µM*	14µM*
O=[N+]([O-])c1ccc(/C=C/c2ccnc3ccccc23)cc1	nt	-22%	nt	nt	nt	nt
Cc1ccc2cc(NC(=O)c3ccc(C(C)(C)C)cc3)ccc2n1	-1%	?	6%	12%	nt	nt
COc1ccc(C(=O)OCC(=O)c2ccc[nH]2)cc1	-2%	89%	-7%	-15%	nt	nt
CC1CCc2c(sc(Nc3nc4c(F)cccc4s3)c2C(N)=O)C1 (centres undefined)	-1%	-63%	-6%	-29%	8.9µM*	14µM*
Cc1nc(N2CCOCC2)c2c(C(=O)N(C)c3ccccc3)c(C)oc2n1	nt	nt	nt	-5%	nt	nt
Cc1c(-c2nc(-c3ccc4c(c3)OCO4)no2)nnn1-c1ccc(C(C)C)cc1	nt	nt	nt	8%	nt	nt
CCCCC1(C)OC(=O)C(=Cc2ccc(-c3ccc(Cl)c(C(=O)O)c3)o2)C(=O)O1 (centres undefined)	-1%	-2%	4.2µM*	22µM*	16µM*	32µM*
Cc1cc(NC(=O)CON=C(N)CC(=O)Nc2ccccc2Cl)ccc1Br	-1%	-19%	-2%	14%	nt	nt
Cc1ccc(O)c(CP(=O)(c2ccccc2)c2ccccc2)c1	-1%	-19%	1%	-6%	nt	nt
CCOC(=O)C1C(=O)CC(C)(O)C(C(=O)OCC)C1c1ccc(Br)o1 (centres undefined)	4%	-20%	-7%	0%	?	-26%

Screening data: PubChem BioAssay, National Center for Advancing Translational Sciences (NCATS)
